High-throughput results from PubChem.
CYP2C19 act = increases human CYP2C19 enzyme activity; recombinant CYP2C19, luciferin-H EGE luminescence; active compounds read high; 0 = fully inhibited enzyme, 1 = untreated enzyme; 96,000 tested, under 10 active; AID 1025; activation factor at 5 µM; P33261;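 active = activation factor of at least 2 at 5 µM in the primary screen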;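 also: 0 = wells with 2.5 mM tranylcypromine and 1 = vehicle-only wells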
CYP2C19 inhib = blocks human cytochrome P450 2C19 | CYP2C19 Supersomes, luciferin-H EGE luminescence, 30 min | AID 778 | inhibition, % at 5 µM | P33261 | 96,000 tested, 21% active;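 active = CYP2C19 inhibition above a set limit at 5 µM in the primary screen, cut at about 50% in these data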;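 also: plate controls were negative control wells for no effect and 2.5 mM tranylcypromine positive control for full effect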
CYP2C9 inh = human CYP2C9 inhibition; 96,000 tested, 20% active; AID 777; inhibition, % at 5 µM; CYP2C9 Supersomes, luciferin-H conversion, luminescence; P11712;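 active = blocking of liver enzyme CYP2C9 beyond about 50% at 5 µM, limit read from the data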
Target sequence (P11712 whole entry, looked up): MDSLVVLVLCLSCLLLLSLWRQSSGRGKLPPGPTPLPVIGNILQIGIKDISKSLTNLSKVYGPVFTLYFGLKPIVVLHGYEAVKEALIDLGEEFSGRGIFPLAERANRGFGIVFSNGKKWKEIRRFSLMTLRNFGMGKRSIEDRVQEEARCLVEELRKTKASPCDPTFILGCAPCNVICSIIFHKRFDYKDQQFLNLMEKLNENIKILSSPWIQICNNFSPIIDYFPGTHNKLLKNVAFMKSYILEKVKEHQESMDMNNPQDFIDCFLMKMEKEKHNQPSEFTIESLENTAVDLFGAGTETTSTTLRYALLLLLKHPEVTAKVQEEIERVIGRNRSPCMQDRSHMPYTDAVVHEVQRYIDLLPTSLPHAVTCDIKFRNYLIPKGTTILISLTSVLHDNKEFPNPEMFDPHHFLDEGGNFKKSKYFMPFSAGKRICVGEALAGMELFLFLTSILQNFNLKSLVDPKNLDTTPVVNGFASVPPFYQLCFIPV
CYP2C9 act = activators of human CYP2C9. 96,000 tested, 1.4% active. AID 1024. P11712. activation factor at 5 µM. recombinant CYP2C9, luciferin-H conversion, luminescence; active compounds read high; factor 1 = untreated enzyme, 0 = blocked;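 active = activation factor of 2 or more for CYP2C9 at a 5 µM dose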;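 also: 0 = sulfaphenazole-blocked wells and 1 = vehicle-only wells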
Cav3 T inh = human Cav3.2 channel inhibition, primary screen; O95180; Cav3.2-expressing cells, Fluo-4 calcium fluorescence FDSS; active compounds read low; B-score at 10 µM; 100,000 tested, 4% active;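 active = single-dose well whose peak fluorescence ratio is a statistical outlier from its plate by either plate-standardised score or position-corrected B-score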
Active calls of the source: *; x = not tested or not shown; ! = not active in a repeat. Rows were chosen to be rich in hits. Some 27% of all compounds tested hit in one or more screens of this group.

SMILES	CYP2C19 act	CYP2C19 inhib	CYP2C9 inh	CYP2C9 act	Cav3 T inh
COc1ccc(S(=O)(=O)N2CCOCC2)cc1Cl	0.4	58.9*	-234.2	3.3*	-0.214
Cc1ccccc1OCCNc1cc(N2CCCCC2)ccc1[N+](=O)[O-]	0.1	89.3*	94.6*	0.1	-3.62
O=C(Nc1cccc2cccnc12)c1ccc(Br)o1	0.8	15.0	-119.2	2.2*	-0.103
CCCn1c(SCC(=O)NC(=O)Nc2ccc(C)cc2C)n[nH]c1=O	0.8	19.0	19.2	0.8	0.0942
COc1ccc2cc(Br)ccc2c1CC(=O)NC1CC(C)(C)NC(C)(C)C1	0.8	16.8	12.6	0.9	0.124
COc1ccc(-n2ccnc2SCC(=O)Nc2ccccc2)cc1	0.4	59.9*	59.5*	0.4	-1.47
O=C1CCCc2[nH]nc(-c3cccnc3)c21	1.1	-11.7	-6.5	1.1	-0.0197
CCCCNC(=O)c1onc(CSc2cccc(OCC)c2)c1C(=O)O	0.7	28.5	91.9*	0.1	-0.998
COc1ccc(C(C)NC(=O)C2CCCO2)cc1OC (stereo not given)	0.9	5.0	-3.2	1	1.25
O=S1(=O)c2cccc3cccc(c23)N1Cc1ccc(-c2nnco2)cc1	0.3	67.7*	53.4*	0.5	-0.402
CCn1nnnc1-c1ccc(OC)c(S(=O)(=O)Nc2ccc(C(=O)OC)cc2)c1	0.8	22.6	34.6	0.7	1.13
O=C(O)CNC(=O)CCN1C(=O)c2ccccc2C1=O	1	-3.6	-23.4	1.2	1.16
Cc1ccc(-c2cc(C(=O)NCc3ccccn3)c3ccccc3n2)cc1	0.7	25.3	49.3	0.5	-0.363
Cn1cccc1-c1nc2ccccc2n1Cc1ccccc1	0.7	26.4	25.5	0.7	-4.73*
CCC(=C(c1ccc(OC)cc1)c1ccc(OC)cc1)c1cn(CC(O)CN2CCN(C)CC2)c2ccccc12 (stereo not given)	0.9	6.9	70.4*	0.3	x
CCCCCn1c(CN2CCN(C(=O)OCC)CC2)nc2c1c(=O)[nH]c(=O)n2C	1.1	-9.7	-4.3	1	0.536
CCc1c(C(=O)NNC(=S)NCC(C)C)csc1C	0.9	12.8	-5.8	1.1	0.0958
COc1ccc(C2=C(CN(C)C)C(c3ccccc3)c3ccccc3O2)cc1 (stereo not given)	0.3	67.9*!	76.9*!	0.2	-0.0174
CCCCCCCCCOC(=O)C(CC(=O)O)N1CCOCC1 (stereo not given)	1	3.9	77.0*	0.2	0.509
O=c1c2c3c(sc2n(CCN2CCCCC2)c(=O)n1Cc1ccco1)CCCCC3	0.5	45.3	60.7*	0.4	-0.616
O=C(Cc1cn2ccsc2n1)Nc1nc2c(s1)CCCC2	0.5	47.3	52.1*	0.5	-0.618
CN1CCN(c2nc(N3CCN(c4ccccc4)CC3)ncc2F)CC1	0.4	61.8*	19.4	0.8	-0.0315
Nc1nnc(SCc2ccccc2F)n1-c1ccccc1	0.2	75.2*	-7.1	1.1	-0.658
Cc1ccccc1NC(=O)Cn1nc(-c2ccccc2)nc1-c1ccccc1	0.7	31.4	55.7*	0.4	-0.903
CC(C)CCNC(=O)CN(C)S(=O)(=O)c1cccc2nsnc12	0.7	25.4	50.2*	0.5	-0.578
SMILES	CYP2C19 act	CYP2C19 inhib	CYP2C9 inh	CYP2C9 act	Cav3 T inh
CCOC(=O)c1sc(NC(=O)CSc2nc3c(c(=O)n2-c2ccc(F)cc2)SCC3)c(C(=O)OCC)c1C	x	x	x	x	-0.0252
CN(C(=O)/C(N=Nc1cccc(C(F)(F)F)c1)=C(\O)C(F)(F)F)c1ccccc1	0.2	82.1*	80.1*	0.2	x
COc1cc(C)c(Cl)c(C)c1S(=O)(=O)NCc1ccc2c(c1)OCO2	0.8	24.9	-35.5	1.4	-1.55
CN1C(=O)CC(N2CCN(c3ccccc3)CC2)C1=O (stereo not given)	x	x	x	x	1.25
Cc1ccccc1C(=O)Oc1ccccc1C(=O)N1CCOCC1	x	x	x	x	-0.0166
COc1ccc(-c2noc(CCC(=O)N(C)c3cccc(C)c3)n2)cc1	0.1	89.3*	83.3*	0.2	-5.79*
CC1=C(C(=O)N(C)CCC#N)C2(CCCCC2)OC1=O	1.2	-19.1	-18.4	1.2	-0.473
COc1ccc(C2c3c(ncn(CCN4CCOCC4)c3=N)Oc3ccc4ccccc4c32)cc1OC (stereo not given)	0.9	13.9	25.3	0.7	-1.62
COCCn1c(C)cc(C(=O)COC(=O)c2c(C)nn(Cc3ccccc3)c2C)c1C	0.4	61.0*	13.8	0.9	-5.91*
Nc1ccc2nn(-c3cccc4ccccc34)nc2c1	0.5	48.7	51.2*	0.5	-2.45
COc1cccc(/C=N/n2c(C)nc3ccccc32)c1OC	0.6	39.4	68.5*	0.3	-1.97
CC1CCCCC1NC(=O)CSc1nnc(-c2ccccc2)n1N (stereo not given)	0.1	88.2*	56.1*	0.4	0.218
COc1ccc(NC(NC(=O)c2ccc(OC)cc2)C(Cl)(Cl)Cl)cc1 (stereo not given)	0.3	66.3*	84.2*	0.2	x
Cc1ccc(Sc2ncccc2COC(=O)Nc2ccccc2)cc1	0.8	21.1	55.4*	0.4	-2.71
Cn1c(-c2ccc(Br)cc2)cnc1NCc1cccnc1	0.6	37.1	23.0	0.8	0.919
CC(C)=CC(=O)Nc1ccccc1Br	0.9	11.9	2.2	1	-0.318
CCN(CC)c1ccc2cc(-c3nnc(-c4ccncc4)o3)c(=O)oc2c1	0.7	29.8	35.9	0.6	-4.02*
Nn1c(SC/C=C/c2ccccc2)nnc1-c1ccco1	0.7	29.4	-10.2	1.1	x
COc1ccc2c(c1)c(=O)cc(C)n2CC(=O)NCc1ccco1	0.5	49.9	6.0	0.9	0.0931
CCOC(=O)c1sc(NC(=O)CSc2nc(-c3ccco3)cc(C(F)(F)F)n2)c(C(=O)OC)c1C	0.5	45.5	71.5*	0.3	-1.72
Cc1nn(CC(O)CN2c3ccccc3Sc3ccccc32)c(C)c1Br (stereo not given)	0.1	88.6*	93.0*	0.1	-1.4
COC(=O)CCN(C(=O)c1cccc(OC(C)=O)c1)c1ccccn1	1	2.7	7.3	0.9	0.189
COCCn1nnnc1C(C(C)C)N(Cc1cccnc1)Cc1cc2cc(OC)ccc2[nH]c1=O (stereo not given)	1.2	-15.1	-29.4	1.3	x
Cc1ccccc1OCc1nnc(SCC(=O)Nc2ccc3nc(SCC(=O)NC(C)(C)C)sc3c2)n1C	0.5	52.6*	75.4*	0.2	0.845
CCOc1cc(C2C(C(=O)c3ccccc3)=C(C(=O)OC)Nc3nnnn32)ccc1O (stereo not given)	1.2	-16.9	-1.2	1	0.35
CCOC(=O)C1=C(CSc2nc3ccccc3s2)NC(=O)NC1c1cccc([N+](=O)[O-])c1 (stereo not given)	0.7	34.3	21.7	0.8	0.323
O=C(CSCC(=O)NC1CC1)Nc1ccc2ccccc2c1	x	x	x	x	0.276
COc1cccc(CNS(=O)(=O)c2cn(C)cn2)c1	0.8	18.1	5.0	0.9	x
CCSc1nnc(-c2cccnc2)n1Cc1ccco1	1	0.1	0.0	1	0.675
CN(c1ccc(C(=O)N2CCCCC2)cc1)S(=O)(=O)c1ccccc1	0.9	12.8	23.1	0.8	0.318
